Compound activity: PubChem BioAssay, ICCB-Longwood Screening Facility, Harvard Medical School
An excerpt weighted towards active compounds, which were near 0.52% of everything screened.
Sa helicase inh = S. aureus DNA helicase inhibition; hit rate 0.05% among 120,000; AID 485395; inhibition, % (concentration not given with the values); purified S. aureus helicase, fluorescence unwinding assay; in the data active = inhibition above about 25%, passing the limit was not always enough;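 note: 0% = mean of negative control wells and 100% = mean of positive control wells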
Sa growth 42C = inhibitors of Staphylococcus aureus growth at 42 °C | S. aureus RN4220 growth, OD600, 20 h; active compounds read low | relative growth, % (no concentration beside the values) | hit rate 0.53% among 170,000 | AID 720641;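 active = relative growth at most 50% at the other temperature and 20+ points below 30 °C, or under 10% at both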
* hit, by the source's call; . = no result shown.

SMILES	Sa helicase inh	Sa growth 42C
O=c1c(=NNc2ccccc2)c(=O)c2ccccc12	.	99
CC(C)=NNc1nc(Cl)c(C#N)c(Cl)c1Cl	.	6.4*
CCC(=O)/C=C1/Sc2ccc(C)cc2N1CC	1	127
O=c1[nH]c(=O)c2nc3cc(C(F)(F)F)ccc3nc2[nH]1	-98	2.5*
Cc1ccc(C)n1-c1ccc(SCC(=O)O)cc1	42*	89
Cc1cc(C(C)(C)CC(C)(C)C)ccc1OCCOCC[N+](C)(C)Cc1ccccc1	.	0.9*
Cn1nnnc1SCCC(=O)Nc1ccccc1	2	92
CCCCSc1nc2c(c(C(F)(F)F)c1C#N)CCC2	9	109
CCC(C)n1cnc2ccccc21 (centres undefined)	-9	96
O=C(CSc1ccc(S(=O)(=O)N2CCN(Cc3ccccc3)CC2)cn1)NC(=O)NC1CCCC1	4	100
Cc1cc(C)c2ccc(NN)nc2c1O	0	30
CCOc1cccc(C2c3c(-c4cc(C)ccc4O)n[nH]c3C(=O)N2Cc2ccco2)c1 (centres undefined)	.	35*
Cn1nnnc1SCC1=C(C(=O)O)N2C(=O)C(NC(=O)C(OC=O)c3ccccc3)C2SC1 (centres undefined)	.	-0.7*
N=C1/C(=C2\Nc3ccccc3S2)CC(=O)N1CCc1ccccc1	-13	1.4*
CC(C)N(CC(N)=O)C(=O)COc1ccccc1Cc1ccccc1	-13	94
CCOC(=O)c1c(C)[n+]([O-])c2ccc3c(non3O)c12	2	78
CC(=O)N1CCN(Cc2csc(Nc3ccccc3)n2)CC1	-6	106
N#Cc1c(N)ccn(Cc2ccccc2)c1=O	.	105
O=C(c1cccs1)N1N=C(c2ccccc2)CC1c1cccs1 (centres undefined)	9	89
COc1ccc2oc(C(=O)OCc3ccc(OC)c(F)c3)c(C)c2c1	-4	103
CN(CCOC(=O)c1cc(Cl)cc(Cl)c1)c1ccc(C#N)cn1	.	98
O=c1cc(-c2ccccc2)cc(-c2ccccc2)n1O	.	79
Cc1ccc(C(=O)Nc2nnc(-c3ccccc3)o2)cc1C	10	.
CCCOC(=O)C(N)c1ccccc1 (centres undefined)	0	107
O=S(=O)(c1cc(Cl)ccc1Cl)N1CCCCC1	.	109
SMILES	Sa helicase inh	Sa growth 42C
CCNC(=O)c1ccc(-n2c(C)ccc2C)cc1	29*	112
CCc1cc2[nH]c(C(=O)OC)cc2s1	13	110
CSc1ccc(S(=O)(=O)N(C)C)cc1	0	108
CC[n+]1c(/C=C/Nc2ccccc2)sc2ccccc21	8	103
CSc1c(-c2ccc(Cl)cc2)[nH]c2ccccc12	.	21*
Cc1nc(-c2ccc3ccccc3c2)cs1	-23	.
CC[C@]1(O)C[C@H]2CN(CCc3c([nH]c4ccccc34)[C@@](C(=O)OC)(c3cc4c(cc3OC)N(C=O)[C@H]3[C@@](O)(C(=O)OC)[C@H](OC(C)=O)[C@]5(CC)C=CCN6CC[C@]43[C@@H]65)C2)C1	.	95
NC(=O)C1CCN(C(=O)CCC(=O)c2ccc(Br)cc2)CC1	-7	113
CCn1cc(C(=O)NCC(C)C)c(=O)c2cc(F)c(N3CCN(C(=O)c4ccco4)CC3)cc21	3	113
O=C(Nc1cnn(C23CC4CC(CC(C4)C2)C3)c1)c1cc(-c2ccccc2F)no1	4	119
CC(C)CNC(=O)COc1ccc(Cl)cc1Cl	4	96
Cc1cc(C)c2c(n1)nn1c(C)c(CCC(=O)Nc3ccc4c(c3)OCO4)c(C)nc21	-2	113
O=C(Nc1ccc(F)cc1F)c1ccccc1C(F)(F)F	-11	119
COc1cccc2c1OC1(C)NC(=S)NC2C1C(=O)N(C)C (centres undefined)	-3	87
CCOC(=O)c1sc(-c2ccc(F)cc2)cc1N	-6	48*
Cc1nn(-c2ccc(F)cc2)c(-n2cccc2)c1C(=O)NCCCN1CCN(c2cccc(Cl)c2)CC1	.	84
COc1cccc(-c2nnn(Cc3nc4ccc(Cl)cc4n3CCO)n2)c1	-11	146
CCN(Cc1ccccc1)C(=O)Cc1ccccc1	.	103
Cc1cc(C(=O)/C(C#N)=N/Nc2cccc(Cl)c2)n(C(C)(C)C)n1	21	5.4*
C=CCNc1nc(C(=O)OCC(=O)c2ccc[nH]2)cs1	-11	95
COc1ccc(N2CCN(C(=O)C(NS(=O)(=O)c3ccc4nc(C)sc4c3)C(C)C)CC2)cc1 (centres undefined)	5	93
CC(C)N=C(N)/N=C(\N)Nc1ccc(Cl)cc1	.	94
CC1CCCCN1S(=O)(=O)c1ccc(C(=O)Nc2nnc(C3CC3)o2)cc1 (centres undefined)	17	0.0*
CCOC(=O)/C(C#N)=N/Nc1ccc(SC(F)F)cc1	10	34
C=CCn1cc(C(=O)N(C)CCCC)c(=O)c2cc(S(=O)(=O)N(CC)CC)ccc21	-1	108
SMILES	Sa helicase inh	Sa growth 42C
Cc1cccc(CSc2nc3ccncc3n2CC(=O)N2CCCC2)c1	-5	100
CC1(C)SC(c2ccc(C3NC(C(=O)O)C(C)(C)S3)cc2)NC1C(=O)O (centres undefined)	18	92
Cc1ccc(C(c2c(O)ccc3ccccc23)N2CCOCC2)o1 (centres undefined)	10	-0.6*
CCS(=O)(=O)c1ncc(Cl)c(C(=O)Nc2ccc(S(=O)(=O)N(C)c3ccccc3)cc2)n1	.	89
Cc1cccc(CS(=O)(=O)c2ncc(Cl)c(C(=O)Nc3nnc(C(C)C)s3)n2)c1	.	5.0*
CCCCCN1COc2ccc3c4c(c(=O)oc3c2C1)CCC4	19	101
Cc1ccc(Cl)cc1N1CCN(C(=O)CCNS(=O)(=O)c2ccc3c(c2)CCC(=O)N3)CC1	15	93
CCCCN1C(C(=O)c2ccccc2)=C(OC(=O)CC)c2ccccc2S1(=O)=O	.	8.2*
N#CCC(=O)N1N=CCC1(O)C(F)(F)F (centres undefined)	-6	87
O=C(NCC(c1ccc2c(c1)OCO2)N1CCN(c2ccccc2)CC1)c1ccc(F)c(F)c1 (centres undefined)	.	127
COC(=O)c1c(COc2ccccc2)n[nH]c1C	.	113
CCn1c(NC(=O)COc2cccc(C(F)(F)F)c2)nc2ccccc21	12	94
CNc1nc2ccccc2[nH]1	-26	108
CO/N=C(\C(=O)O)c1csc(N)n1	17	92
CNC(=O)c1c[nH]n2c(=O)c(Cc3ccccc3F)c(C)nc12	.	105
O=S(=O)(c1cc(Cl)ccc1Cl)N1CCCC1	1	49*
O=C(NCSCc1cccc(C(F)(F)F)c1)Nc1ccc(F)c(Cl)c1	.	9.0*
Cc1[nH]c2ccc(C(=O)NCC3CCCO3)cc2c1C (centres undefined)	29*	103
CO/N=C(\C(=O)N[C@@H]1C(=O)N2C(C(=O)[O-])=C(C[N+]3(C)CCCC3)CS[C@H]12)c1csc(N)n1	.	-0.5*
CCC(C(=O)Nc1ccccc1OC)n1c(C(=O)OC)cc2occc21 (centres undefined)	-3	107
CCOC(=O)c1c(C)oc2nc(C)nc(NCC3CCN(Cc4ccccc4C)CC3)c12	.	121
COc1cc2c3nc4n(c(=O)c3n(C)c2cc1OC)CCS4	49*	98
COC(=O)c1ccccc1NC(=O)Nc1ncn(Cc2cccc(C(F)(F)F)c2)n1	4	96
CCCCn1c(O)c(N=NC(=O)c2ccccc2)c2ccccc21	7	3.7*
O=S(=O)(Cc1ccccc1)c1nnnn1-c1ccccc1	5	-0.2*
